We go through eleven compounds from ChEMBL document CHEMBL3988442, “University of Dundee, Small-Polar-MMV Screening Library” (2021).

What all share (parameters): scale not given: direction of the effect not stated beside the values
Test [1] has as its target Protein translocase subunit SecA (Escherichia coli (strain K12)) (UniProt P10408). In words: Assay to Identify E. coli SecA ATPase Inhibitors. It counts as functional. To be noted: 30 µM.
Test [2] concerns the target T1, Ubiquitin-activating enzyme e1, putative (Leishmania donovani (strain BPK282A1)) (UniProt E9BSI1).
T1 sequence (whole entry): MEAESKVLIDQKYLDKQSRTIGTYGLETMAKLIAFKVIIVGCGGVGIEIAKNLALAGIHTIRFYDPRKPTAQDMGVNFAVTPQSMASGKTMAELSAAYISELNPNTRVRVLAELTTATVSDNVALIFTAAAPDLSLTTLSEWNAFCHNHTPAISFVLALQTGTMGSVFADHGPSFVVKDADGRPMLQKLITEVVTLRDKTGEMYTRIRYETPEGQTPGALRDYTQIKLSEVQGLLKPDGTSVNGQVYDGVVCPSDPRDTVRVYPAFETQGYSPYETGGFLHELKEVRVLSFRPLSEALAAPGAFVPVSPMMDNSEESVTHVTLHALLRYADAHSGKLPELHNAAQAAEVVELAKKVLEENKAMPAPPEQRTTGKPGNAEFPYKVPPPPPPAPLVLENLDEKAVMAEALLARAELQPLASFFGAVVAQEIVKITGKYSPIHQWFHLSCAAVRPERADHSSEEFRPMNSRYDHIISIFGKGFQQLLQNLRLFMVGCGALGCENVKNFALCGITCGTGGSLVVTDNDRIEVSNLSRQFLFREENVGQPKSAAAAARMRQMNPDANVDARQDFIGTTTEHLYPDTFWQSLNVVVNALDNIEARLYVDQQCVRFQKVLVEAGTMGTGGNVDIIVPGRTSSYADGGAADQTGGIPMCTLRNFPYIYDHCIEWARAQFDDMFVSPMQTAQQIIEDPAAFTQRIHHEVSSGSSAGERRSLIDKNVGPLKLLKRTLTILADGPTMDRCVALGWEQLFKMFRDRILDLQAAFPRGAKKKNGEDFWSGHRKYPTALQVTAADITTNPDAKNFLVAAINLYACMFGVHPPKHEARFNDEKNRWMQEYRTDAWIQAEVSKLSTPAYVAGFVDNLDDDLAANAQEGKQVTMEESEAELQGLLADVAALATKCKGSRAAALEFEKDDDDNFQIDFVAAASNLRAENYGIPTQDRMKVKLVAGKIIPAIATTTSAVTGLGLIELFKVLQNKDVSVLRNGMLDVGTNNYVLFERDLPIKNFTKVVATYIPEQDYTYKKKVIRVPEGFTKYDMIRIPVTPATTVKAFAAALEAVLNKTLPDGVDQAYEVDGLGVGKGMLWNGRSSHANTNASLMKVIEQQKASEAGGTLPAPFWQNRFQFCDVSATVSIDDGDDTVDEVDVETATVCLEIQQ
In words: Leishmania donovani Ubiquitin Activating Enzyme (LdE1). It counts as functional. The conditions noted are these: 30 µM.

Test [3] has as its target AMP-activated protein kinase, AMPK (Homo sapiens) (UniProt P54646+O43741+P54619+Q9UGJ0+Q9Y478+Q13131+Q9UGI9). Description: AMP-dependent Kinase enzyme assay. An in vitro enzyme assay that detects ADP turnover that is directly proportional to AMPK activity. This uses naive AMPK that is activated during the assay with MK-8722. It counts as functional. To be noted: 30 µM.

Test [4] has as its target Sialic acid-binding Ig-like lectin 9 (Homo sapiens) (UniProt Q9Y336). In words: Hs-Siglec9 ALPHAscreen SOP 20170721. The conditions noted are these: 10 µM. On the technique in general: In Alpha technology, singlet oxygen from a donor bead excites a nearby acceptor bead.
Test [5] has as its system Trypanosoma cruzi. Description: Trypanosoma cruzi phosphomannomutase and mannose-1-phosphate guanylyltransferase assay. The format is functional. The conditions noted are these: 10 µM.
The target of test [6] is T2, Arginase-2, mitochondrial (Homo sapiens) (UniProt P78540).
T2 sequence (whole entry): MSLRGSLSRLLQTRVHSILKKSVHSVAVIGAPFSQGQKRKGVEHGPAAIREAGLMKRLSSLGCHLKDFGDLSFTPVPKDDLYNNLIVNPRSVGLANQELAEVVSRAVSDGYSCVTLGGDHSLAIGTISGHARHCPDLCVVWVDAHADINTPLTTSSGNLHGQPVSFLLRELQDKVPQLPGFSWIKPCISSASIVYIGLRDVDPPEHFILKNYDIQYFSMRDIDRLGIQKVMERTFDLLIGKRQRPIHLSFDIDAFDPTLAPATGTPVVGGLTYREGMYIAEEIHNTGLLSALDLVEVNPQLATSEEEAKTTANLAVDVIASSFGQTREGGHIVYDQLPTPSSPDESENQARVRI
In words: in vitro enzyme assay to detect the production of urea directly proportional to the activity of Arginase II. Further: in the data most compounds retested in dose-response had high values. The format is functional. The conditions noted are these: 33.3 µM.

In test [7] the target is T3, Proteasome subunit beta (Trypanosoma cruzi) (UniProt O96673).
T3 sequence (whole entry): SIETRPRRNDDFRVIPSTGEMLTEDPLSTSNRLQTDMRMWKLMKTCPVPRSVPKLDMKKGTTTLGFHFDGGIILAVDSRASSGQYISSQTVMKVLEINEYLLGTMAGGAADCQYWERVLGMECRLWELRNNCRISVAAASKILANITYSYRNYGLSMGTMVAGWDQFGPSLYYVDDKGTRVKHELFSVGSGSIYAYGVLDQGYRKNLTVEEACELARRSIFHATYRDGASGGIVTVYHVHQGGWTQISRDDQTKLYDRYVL
Description: Trypanosoma cruzi proteasome chymotrypsin-like activity (TcProtChymo) assay. Further: in the data most compounds retested in dose-response had high values. It counts as functional. The conditions noted are these: 9.37 µM.

The species named for test [8] is Homo sapiens. Description: To identify inhibition of the IFN signalling (Jak-Stat) pathway via expression of an eGFP reporter gene under the control of an IFN-stimulated response element (ISRE) containing MxA promoter. It counts as functional. The conditions noted are these: 30 µM. (Reporter assays use an easily measured gene product as a stand-in for the process of interest.)

In test [9] the target is T4, Tyrosyl-tRNA synthetase, putative (Trypanosoma cruzi (strain CL Brener)) (UniProt Q4DSP6).
T4 sequence (whole entry): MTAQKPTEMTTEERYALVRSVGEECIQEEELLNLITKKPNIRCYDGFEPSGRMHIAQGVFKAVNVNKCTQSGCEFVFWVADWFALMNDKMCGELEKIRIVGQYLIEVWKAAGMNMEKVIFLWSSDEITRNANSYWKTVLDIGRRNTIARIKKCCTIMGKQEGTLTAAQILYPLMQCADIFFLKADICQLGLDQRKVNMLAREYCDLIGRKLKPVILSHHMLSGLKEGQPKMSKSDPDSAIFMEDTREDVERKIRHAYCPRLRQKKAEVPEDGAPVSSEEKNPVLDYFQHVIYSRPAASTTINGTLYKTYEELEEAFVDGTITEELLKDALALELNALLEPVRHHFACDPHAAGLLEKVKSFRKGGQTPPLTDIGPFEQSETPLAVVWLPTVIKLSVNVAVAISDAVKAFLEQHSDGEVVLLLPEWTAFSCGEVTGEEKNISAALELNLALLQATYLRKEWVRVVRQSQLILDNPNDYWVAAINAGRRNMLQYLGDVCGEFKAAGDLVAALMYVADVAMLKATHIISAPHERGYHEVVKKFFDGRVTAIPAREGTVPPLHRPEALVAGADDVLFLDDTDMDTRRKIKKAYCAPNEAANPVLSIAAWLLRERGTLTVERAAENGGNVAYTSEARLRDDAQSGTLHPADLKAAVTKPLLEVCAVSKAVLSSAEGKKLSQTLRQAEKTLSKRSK
Description: Trypanosoma cruzi tyrosyl tRNA synthetase (TcYRS) _High Tyrosine SOP. Further: in the data most compounds retested in dose-response had high values. The format is functional. To be noted: 30 µM.

In test [10] the target is T4, Tyrosyl-tRNA synthetase, putative (Trypanosoma cruzi (strain CL Brener)). Description: Trypanosoma cruzi tyrosyl tRNA synthetase (TcYRS) SOP. It counts as functional. The conditions noted are these: 30 µM.
Test [11] deals with Chromo domain-containing protein 1 (Saccharomyces cerevisiae (strain ATCC 204508 / S288c) (Baker's yeast)) (UniProt P32657). Description: ScCHD-1 Enzyme Inhibition Assay. Further: in the data most compounds retested in dose-response had high values. It counts as functional. The conditions noted are these: 30 µM.

For some of these results: Entries with a potency or affinity are not part of this list.

Protein translocase subunit SecA (Escherichia coli (strain K12)), sequence (P10408 whole entry): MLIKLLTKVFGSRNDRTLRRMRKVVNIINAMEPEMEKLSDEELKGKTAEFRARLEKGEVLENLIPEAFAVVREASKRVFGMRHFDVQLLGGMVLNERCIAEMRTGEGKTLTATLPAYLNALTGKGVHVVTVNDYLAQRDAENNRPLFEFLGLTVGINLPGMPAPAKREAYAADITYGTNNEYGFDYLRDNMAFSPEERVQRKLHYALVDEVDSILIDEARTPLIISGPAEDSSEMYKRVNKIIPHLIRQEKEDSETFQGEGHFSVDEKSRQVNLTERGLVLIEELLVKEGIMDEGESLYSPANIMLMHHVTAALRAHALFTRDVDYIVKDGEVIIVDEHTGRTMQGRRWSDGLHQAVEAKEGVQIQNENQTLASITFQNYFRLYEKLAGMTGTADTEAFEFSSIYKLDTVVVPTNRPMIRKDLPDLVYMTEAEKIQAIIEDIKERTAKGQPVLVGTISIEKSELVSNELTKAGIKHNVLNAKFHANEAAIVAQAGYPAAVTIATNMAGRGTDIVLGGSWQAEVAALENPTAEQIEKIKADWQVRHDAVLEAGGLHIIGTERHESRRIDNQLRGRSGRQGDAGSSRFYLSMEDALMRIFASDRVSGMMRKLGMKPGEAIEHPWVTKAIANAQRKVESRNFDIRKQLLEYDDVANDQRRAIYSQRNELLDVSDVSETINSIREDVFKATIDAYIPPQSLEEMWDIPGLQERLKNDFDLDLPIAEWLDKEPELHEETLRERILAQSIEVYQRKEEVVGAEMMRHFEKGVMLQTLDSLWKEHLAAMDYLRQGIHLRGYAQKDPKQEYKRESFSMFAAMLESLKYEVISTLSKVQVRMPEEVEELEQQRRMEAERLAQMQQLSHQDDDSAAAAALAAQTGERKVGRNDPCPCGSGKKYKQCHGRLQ
Chromo domain-containing protein 1 (Saccharomyces cerevisiae (strain ATCC 204508 / S288c) (Baker's yeast)), sequence (P32657 whole entry, the tested form may be a part): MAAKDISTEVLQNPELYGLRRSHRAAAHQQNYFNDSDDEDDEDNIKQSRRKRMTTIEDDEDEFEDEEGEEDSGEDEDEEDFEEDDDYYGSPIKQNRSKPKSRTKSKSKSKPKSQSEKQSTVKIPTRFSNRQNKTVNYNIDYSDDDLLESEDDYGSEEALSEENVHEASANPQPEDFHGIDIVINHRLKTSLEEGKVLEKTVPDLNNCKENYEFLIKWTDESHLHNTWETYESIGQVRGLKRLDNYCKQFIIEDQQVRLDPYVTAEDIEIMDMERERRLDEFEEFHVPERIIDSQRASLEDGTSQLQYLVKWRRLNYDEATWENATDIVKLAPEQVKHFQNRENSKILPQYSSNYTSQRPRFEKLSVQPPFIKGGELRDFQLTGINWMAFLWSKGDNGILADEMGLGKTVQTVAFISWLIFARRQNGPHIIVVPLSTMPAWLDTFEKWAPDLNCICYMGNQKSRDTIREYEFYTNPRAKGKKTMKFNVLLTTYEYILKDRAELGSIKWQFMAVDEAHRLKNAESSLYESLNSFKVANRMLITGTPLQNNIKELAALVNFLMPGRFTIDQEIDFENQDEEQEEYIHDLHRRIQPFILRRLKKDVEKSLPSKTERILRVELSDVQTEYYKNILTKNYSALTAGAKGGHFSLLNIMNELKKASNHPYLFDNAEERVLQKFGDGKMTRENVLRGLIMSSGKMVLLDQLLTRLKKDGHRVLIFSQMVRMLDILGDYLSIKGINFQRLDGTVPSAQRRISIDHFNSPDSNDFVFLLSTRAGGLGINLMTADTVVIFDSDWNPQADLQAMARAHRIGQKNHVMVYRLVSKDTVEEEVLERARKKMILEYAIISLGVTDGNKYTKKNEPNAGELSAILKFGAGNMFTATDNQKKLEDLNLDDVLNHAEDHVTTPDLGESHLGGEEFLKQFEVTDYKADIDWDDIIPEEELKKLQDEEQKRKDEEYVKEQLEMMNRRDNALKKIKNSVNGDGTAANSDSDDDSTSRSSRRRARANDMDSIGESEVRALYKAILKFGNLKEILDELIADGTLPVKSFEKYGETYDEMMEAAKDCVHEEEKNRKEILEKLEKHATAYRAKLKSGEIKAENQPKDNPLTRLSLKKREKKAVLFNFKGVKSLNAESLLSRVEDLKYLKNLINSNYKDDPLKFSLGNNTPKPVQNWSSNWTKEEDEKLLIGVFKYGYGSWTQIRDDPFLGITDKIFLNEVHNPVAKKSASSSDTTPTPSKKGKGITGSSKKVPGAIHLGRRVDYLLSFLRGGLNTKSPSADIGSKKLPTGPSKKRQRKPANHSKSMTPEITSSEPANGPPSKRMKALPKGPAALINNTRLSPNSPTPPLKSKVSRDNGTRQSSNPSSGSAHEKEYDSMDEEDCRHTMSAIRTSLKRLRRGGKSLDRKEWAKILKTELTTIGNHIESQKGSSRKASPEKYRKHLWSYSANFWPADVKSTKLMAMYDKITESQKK
Sialic acid-binding Ig-like lectin 9 (Homo sapiens), sequence (Q9Y336 whole entry): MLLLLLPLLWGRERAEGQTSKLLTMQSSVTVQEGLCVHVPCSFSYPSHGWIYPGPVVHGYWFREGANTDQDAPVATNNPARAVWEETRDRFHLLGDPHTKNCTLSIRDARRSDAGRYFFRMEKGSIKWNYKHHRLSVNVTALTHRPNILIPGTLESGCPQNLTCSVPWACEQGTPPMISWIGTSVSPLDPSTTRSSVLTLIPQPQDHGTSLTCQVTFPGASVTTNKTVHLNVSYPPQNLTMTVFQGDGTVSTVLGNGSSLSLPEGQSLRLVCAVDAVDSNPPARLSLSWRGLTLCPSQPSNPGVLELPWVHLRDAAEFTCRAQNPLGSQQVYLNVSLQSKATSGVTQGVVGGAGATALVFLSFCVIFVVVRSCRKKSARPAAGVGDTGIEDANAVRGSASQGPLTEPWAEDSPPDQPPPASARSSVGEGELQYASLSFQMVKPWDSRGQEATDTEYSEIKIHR

As for `COCCN1C[C@@H]2CN(Cc3ccsc3)CCC[C@]2(C(=O)O)C1`, the Percent Effect in test [1] was 0.995%; in test [2], 10.4%; in [3] it was 4.76%; in test [4], -2.5%; in test [5], -5.23%; in test [6], 11%. Moreover, the Percent Effect in [7] is 16.5%; in test [8] it was 13.1%; in [9], 4.23%; in test [10], 14.1%; in [11], -4.97%.
In the case of `CCn1nc(CC(C)C)cc1C(=O)N1CC[C@@H](O)C1`, the Percent Effect was -4.98% in test [1]; 18.7% in test [2]; -5.58% in test [3]; 22.7% in test [4]; 2.82% in test [5]; 9.38% in [6]. In addition, the Percent Effect was 12.7% in test [7]; -2.86% in test [8]; 3.83% in [9]; 13.6% in test [10]; 92.8% in test [11].
As for `Cc1cccc(C(=O)N2C[C@@H]3OCCN(c4ncccn4)[C@@H]3C2)n1`, the Percent Effect in test [1] was -4.13%; in test [2], 5.33%; in [3], -3.52%; in [4], 4.37%; in test [5], -2.7%; in test [6] it was -8.78%. In addition, the Percent Effect in [7] is 7.35%; in [8] it was -6.79%; in test [9], 5.21%; in test [10] it was 0%; in test [11] it was 0.315%.
Consider `CC(C)C(Sc1nnc(C2CC2)n1C1CC1)C(=O)NCc1cccnc1` (stereo unspecified), for which the Percent Effect in [1] is 1.83%; in [2], -2.6%; in [3], -2.77%; in test [4] it was 5.12%; in test [5], 5.24%; in test [6] it was -1.42%. For the same compound, the Percent Effect in test [7] was 3.21%; in test [8], -24.2%; in [9], 5.83%; in test [10], 12.2%; in test [11] it was -8.74%.
On to `N#Cc1ccc(OC2CCN(C(=O)c3ccc4c(c3)OCO4)CC2)nc1`, for which the Percent Effect in test [1] is -3.87%; in test [2], 13.7%; in test [3], -6.59%; in [4], 16.4%; in test [5], 6.07%; in test [6] it was -0.909%. The Percent Effect in [7] was 2.13%; in test [8], 8.98%; in [9], 3.23%; in [10] it was 15%; in test [11], -2.59%.
For `N#Cc1ccccc1CN1C[C@@H]2CC[C@H](C1)N(CC1CC1)C2=O`, the Percent Effect in test [1] was -0.53%; in [2] it was 13.5%; in [3], -0.476%; in test [4], 12.4%; in test [5] it was 1.74%; in [6], 2.38%. The Percent Effect was 13.4% in [7]; 4.71% in test [8]; 4.76% in [9]; 14.6% in test [10]; -0.908% in [11].
Turning to `Oc1ccc(N2CCN(Cc3cc4c(cc3Br)OCCO4)CC2)cc1`, the Percent Effect in test [1] is -0.859%; in [2], -9.72%; in test [3], 44.8%; in test [4] it was 3.01%; in test [5], -1.07%; in test [6], -2.21%. The Percent Effect is 13.2% in test [7]; 27.4% in test [8]; 9.47% in test [9]; 10.3% in test [10]; -3.02% in [11].
For the compound `CCCC(=O)Nc1sc(C(=O)OCC)c(C)c1C#N`, the Percent Effect in test [1] is 0.0516%; in test [2], 7.79%; in [3] it was 24.2%; in [4], -8.77%; in [5], -5.42%; in test [6], 8.39%. Also, the Percent Effect in [7] is 10.4%; in test [8], -0.547%; in [9], 1.06%; in [10], 16.7%; in test [11], -3.68%.
As to `CN(C)C(=O)CN1C[C@@H]2CC[C@H](C1)N(C(=O)CCn1cncn1)C2`, the Percent Effect was -2.58% in test [1]; 5.41% in [2]; -3.51% in test [3]; 3.26% in test [4]; -1.16% in [5]; -0.952% in test [6]. Moreover, the Percent Effect was 2.76% in test [7]; -15.8% in test [8]; 6.88% in test [9]; 9.76% in test [10]; -3.62% in test [11].
`CC(=O)N1CCCN(C(=O)c2ccn(-c3cccc(Cl)c3)n2)CC1`: the Percent Effect in [1] was -2.55%; in test [2], 15.6%; in [3], -0.208%; in [4] it was -4.72%; in test [5] it was -4.31%; in test [6], -1.42%. Besides, the Percent Effect in test [7] was 12.8%; in test [8] it was 10.3%; in [9], 5.83%; in test [10] it was 14.6%; in [11], -6%.
As for `Cc1nc(C)n(CC2CN(CCc3ccncc3)CCO2)n1` (stereo unspecified), the Percent Effect in test [1] is -1.44%; in [2] it was 5.48%; in [3], 1.35%; in test [4] it was 6.79%; in [5], 0.979%; in test [6], 3.64%. Further, the Percent Effect in test [7] is 10.3%; in test [8], 16.9%; in [9], 4.3%; in test [10], 10%; in test [11], -5.67%.
